Data reported in PubChem BioAssay (NCATS).
Results filed as inconclusive are left out. Active and inactive are the calls of the source. The call rests on the fitted dose curve.

Experiment: qHTS Assay for Lipid Storage Modulators (AID 1519); on activity change, negative = inhibition: on the % scale 0 is the no-effect control and ±100 the full control effect
Conditions: Drosophila S3 cells, BODIPY lipid droplet/cell ratio, laser cytometry, cells loaded with oleic acid
Source text: NIH Molecular Libraries Probe Production Centers Network [MLPCN]
NIH Chemical Genomics Center [NCGC]
Assay Submitter (PI): Beller, Mathias; Max-Planck-Institut fur Biophysikalische Chemie
NCGC Assay Overview: Storing lipids as a reservoir for energy or the anabolism of elementary metabolites is a common feature of probably all cells and is conserved from bacteria to humans. The universal cellular lipid storage organelle is the so-called lipid storage droplet (LD). Although ubiquitous, LDs share a simple structure composed of a hydrophobic core that harbors the storage lipids, which is shielded by a droplet-specific phospholipid monolayer to which proteins are attached. The current model of LD biogenesis involves an incorporation of the lipid core into the membrane leaflets of the endoplasmic reticulum (ER) followed by a subsequent budding-like maturation of a LD, which ultimately pinches off. Once released, LD volume can increase by localized lipogenesis or fusion of existing droplets. Storage lipids are re-mobilized enzymatically by lipase activity. Lipase regulation in the adipocyte is heavily studied and involves multiple components including catecholamine signaling, the LD-associated proteins Perilipin and comparative gene identification-58 (CGI-58) and at least two lipases named hormone sensitive lipase (HSL) and adipocyte triglyceride lipase (ATGL). LD regulation outside of the adipocyte is poorly understood and only few components are known. However, there is an urgent need to learn more about ectopic fat depots as mislocalized storage of lipids, for example in the liver or muscle, is an eminent health problem associated with insulin resistance or the metabolic syndrome. We developed a laser-scanning cytometer assay to enable 1,536-well screening and combined the results of the small molecules screen with an RNAi database based on lipid storage.
NCGC Assay Protocol Summary:
We dispensed 4 uL of cells at 1.25 x 10^6 cells/mL into LoBase Aurora COC 1,536-well plates (black walled, clear bottom) with a bottle-valve solenoid-based dispenser (Aurora) to obtain 5,000 cells/well. Triacsin C (Sigma-Aldrich T-4540), an inhibitor of long-chain fatty acyl CoA synthetase that blocks synthesis of triglycerides, was used as a positive control for lipid under-storage. A total of 23 nL of compound solution of different concentrations were transferred to the assay plates using a Kalypsys pin tool equipped with a 1,536-pin array containing 10-nL slotted pins (FP1S10, 0.457-mm diameter, 50.8 mm long; V&P Scientific). One microliter of oleic acid (400 uM) was added, and the plate was lidded with stainless steel rubber gasket lined lids containing pinholes. […] Fluorescence was detected by excitation of the fluorophores with a 488-nm laser on an Acumen Explorer (TTP Lab Tech). The total intensity in channel 1 (500-530 nm) reflected lipid droplet accumulation. […] The ratio of the total intensity in PMT channel 1 over total intensity of channel 3 was also calculated. Percent activity was computed relative to an internal control (100% inhibited lipid droplet deposition due to the presence of 20 uM Triacsin C), which was added to 32 wells/plate.

[1] = measured here: cell count channel max response
[2] = measured here: lipid channel max response

| Structure (SMILES) | activity change, negative = inhibition (at 25.7 µM (top of the series)) | max response [1] [%] | max response [2] [%] | activity change, negative = inhibition (at 57.5 µM (top of the series)) |
| --- | --- | --- | --- | --- |
| CC(C)(C)CC(C)(C)c1ccc(OCOCCOCCO)c(Cc2cc(C(C)(C)CC(C)(C)C)cc(Cc3cc(C(C)(C)CC(C)(C)C)ccc3OCOCCOCCO)c2OCOCCOCCO)c1 | -6.93% (inactive) | -10.1 | -15.2 | – |
| CN1CCCC1CCO[C@@](C)(c1ccccc1)c1ccc(Cl)cc1 (some centres not stated) | – | -21.6 | -28.2 | -9.48% (inactive) |
| CC1(C)OC2C(CO)OC(n3cnc4c(=O)[nH]c(N)nc43)C2O1 (configuration not stated) | – | 24 | 28 | 4.01% (inactive) |
| C=C(C)C1Cc2c(ccc(C(=O)O)c2O)O1 (configuration not stated) | – | 17 | 23.8 | 5.26% (inactive) |
| CC(=O)O[C@@]1(C(C)=O)CCC2C3CC(C)C4=CC(=O)CC[C@@]4(C)C3CC[C@]21C (some centres not stated) | – | 4.77 | -5.62 | -11.6% (inactive) |
| COc1cc2c(cc1OC)Cc1cc(OC)c(OC)cc1Cc1cc(OC)c(OC)cc1C2 | – | 2.54 | 2.42 | -1.62% (inactive) |
| CC1(C)C2CC[C@@]1(C)C(=O)C2 | – | 13.5 | 19.8 | 3.53% (inactive) |
| COc1ccc(C2CC(=O)c3c(O)cc(OC4OC(COC5OC(C)C(O)C(O)C5O)C(O)C(O)C4O)cc3O2)cc1O (configuration not stated) | – | -19 | -20.2 | -2.69% (inactive) |
| O=C(/C=C/c1ccccc1)c1ccc(O)cc1 | – | -2.42 | 2.04 | 4.07% (inactive) |
| COc1ccc(-c2coc3cc(OC(C)=O)cc(OC(C)=O)c3c2=O)cc1 | – | 3.34 | 2.84 | -2.95% (inactive) |
| Nc1nc2c(nc(Br)n2C2OC(CO)C(O)C2O)c(=O)[nH]1 (configuration not stated) | – | 15.6 | 18.1 | 2.67% (inactive) |
| NC1=NCCN1CC(=O)O | – | 1.34 | 10.9 | 4.53% (inactive) |
| Nc1nc2c(nc(Cl)n2C2OC(CO)C(O)C2O)c(=O)[nH]1 (configuration not stated) | – | 20 | 24.4 | 3.5% (inactive) |
| O=c1[nH]c(=O)n([C@@H]2O[C@H](CO)[C@@H](O)[C@H]2O)cc1F | – | 0.66 | -5.85 | -3.28% (inactive) |
